rCAG binder: molecules binding r(CAG) RNA repeats; AID 651821; inhibition, % at 3 µM; r(CAG) RNA repeat, TO-PRO-1 dye displacement fluorescence; 1.3% of 370,000 active;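 active means inhibition above the plate cutoff, the mean of all test compounds on that plate plus 3 SD, cut at about 35% in these data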;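 further: higher means more dye released from RNA so lower well fluorescence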
MPTP inh: permeability transition pore inhibition; isolated mouse mitochondria, Ca2+ swelling absorbance, 30 min; inhibition, % at 10 µM; 1.4% of 360,000 active; AID 602449;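 active means inhibition of 50% or more, scaled per plate between neutral and stimulator controls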
ADAM17 inh: inhibitors of human ADAM17; P78536; recombinant ADAM17, EDANS/DABCYL FRET peptide cleavage; inhibition, % at 6.95 µM; 0.83% of 370,000 active; AID 720648;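 active means inhibition above the mean of compounds lying between control limits plus 3 SD, set per campaign, cut at about 8.5% in these data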
ADAM10 inh: ADAM10 inhibition, QFRET primary screen. O14672. recombinant ADAM10, EDANS/DABCYL FRET peptide cleavage, 3 h. inhibition, % at 7 µM. 0.62% of 370,000 active. AID 720582;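 active means inhibition above a per-campaign cutoff equal to the mean of compounds falling between control-based bounds plus 3 SD, cut at about 20% in these data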
KLK7 zymogen act: proKLK7 (human) activation, primary screen; P49862; purified proKLK7, EDANS-DABCYL substrate fluorescence; 100% is mature enzyme control, 0% vehicle; activation, % at 7 µM; 0.9% of 370,000 active; AID 652039;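 active means activation above the mean of all tested compounds plus 3 SD, computed per campaign excluding outliers beyond control limits, cut at about 13% in these data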
DSG3 Ab inh: human desmoglein-3 autoantibody binding inhibition. P32926. 0.48% of 310,000 active. binding (percent of control), % at 10 µM. DSG3-coupled beads, scFv-anti-DSG3-GFP binding, flow cytometry; stronger effect = lower value;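 active means binding more than 3 SD below its plate's average and above zero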;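 further: hits lower antibody fragment binding to DSG3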
Target sequence (P32926 whole entry, looked up, the tested form may be a part): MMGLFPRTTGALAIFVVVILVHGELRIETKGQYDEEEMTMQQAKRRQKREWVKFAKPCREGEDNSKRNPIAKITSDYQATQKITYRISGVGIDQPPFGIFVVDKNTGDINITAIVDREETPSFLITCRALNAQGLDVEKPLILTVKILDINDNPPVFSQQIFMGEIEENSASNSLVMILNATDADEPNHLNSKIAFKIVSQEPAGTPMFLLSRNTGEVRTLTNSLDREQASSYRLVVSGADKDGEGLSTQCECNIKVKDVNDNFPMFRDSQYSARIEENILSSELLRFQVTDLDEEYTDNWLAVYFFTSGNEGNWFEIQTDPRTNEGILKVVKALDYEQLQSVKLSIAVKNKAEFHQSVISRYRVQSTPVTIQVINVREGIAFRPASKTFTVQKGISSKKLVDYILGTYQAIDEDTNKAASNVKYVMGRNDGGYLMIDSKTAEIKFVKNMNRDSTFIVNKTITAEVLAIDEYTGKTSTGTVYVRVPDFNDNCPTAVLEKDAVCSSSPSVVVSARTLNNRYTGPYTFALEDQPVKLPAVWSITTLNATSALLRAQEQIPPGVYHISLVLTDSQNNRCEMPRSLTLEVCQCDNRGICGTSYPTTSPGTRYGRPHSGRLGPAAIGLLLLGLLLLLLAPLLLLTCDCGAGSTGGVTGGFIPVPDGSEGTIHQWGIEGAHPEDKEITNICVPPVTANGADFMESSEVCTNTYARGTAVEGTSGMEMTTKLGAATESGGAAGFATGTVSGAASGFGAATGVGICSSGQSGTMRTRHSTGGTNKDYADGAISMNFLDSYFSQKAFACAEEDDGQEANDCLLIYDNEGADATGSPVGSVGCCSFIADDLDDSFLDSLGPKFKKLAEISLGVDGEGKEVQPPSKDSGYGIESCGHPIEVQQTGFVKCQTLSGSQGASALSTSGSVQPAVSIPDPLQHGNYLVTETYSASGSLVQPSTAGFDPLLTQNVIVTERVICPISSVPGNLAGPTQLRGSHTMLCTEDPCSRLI
Rh123 counter: Rhodamine 123 counter-screen of mitochondrial pore hits | shares compounds with MPTP inh | isolated mitochondria, membrane potential, Rhodamine 123 fluorescence | inhibition, % at 10 µM | 78% of 5,000 active; in the data active means inhibition above about 22%
Numbers stand for hits. Most compounds without a hit are left out; they make up all but 4.7% or so of the library.

Screening CC1(c2ccccc2)NC(=O)N(CC(=O)Nc2ccc3c(c2)OCO3)C1=O (stereo not drawn) returned rCAG binder inactive, MPTP inh inactive, ADAM17 inh inactive, ADAM10 inh inactive, KLK7 zymogen act inactive and DSG3 Ab inh inactive.
For COc1cccc(Nc2nc(-c3sc(C)nc3C)cs2)c1 the results were rCAG binder inactive, MPTP inh inactive, ADAM17 inh inactive, ADAM10 inh inactive, KLK7 zymogen act inactive and DSG3 Ab inh inactive.
For COC(=O)CN1C(=O)COc2ccc(S(=O)(=O)NCc3ccccc3)cc21 the results were rCAG binder inactive, MPTP inh inactive, ADAM17 inh inactive, ADAM10 inh inactive, KLK7 zymogen act inactive and DSG3 Ab inh inactive.
COc1ccc(NS(=O)(=O)c2cccc(NC(=O)c3ccc(Cl)nc3)c2)cc1 was read as rCAG binder inactive, MPTP inh 100.1, ADAM17 inh inactive, ADAM10 inh inactive, KLK7 zymogen act inactive, DSG3 Ab inh inactive and Rh123 counter 94.2.
COc1cccc(OCc2cc(C(=O)NCc3ccccn3)no2)c1 was read as rCAG binder inactive, MPTP inh inactive, ADAM17 inh inactive, ADAM10 inh inactive and KLK7 zymogen act inactive.
For Cc1ccc(NS(=O)(=O)c2cc([N+](=O)[O-])ccc2NNC(=S)Nc2cccc(Cl)c2)c(C)c1 the results were MPTP inh 86, DSG3 Ab inh inactive and Rh123 counter inactive.
Screening CCCCCC(=O)Nc1cc(S(=O)(=O)N2CCCCC2)ccc1N1CCCCC1 returned rCAG binder inactive, MPTP inh inactive, ADAM17 inh inactive, ADAM10 inh inactive, KLK7 zymogen act inactive and DSG3 Ab inh inactive.
For Cc1csc2c(N3CCN(C(=O)Nc4ccc(Cl)c(Cl)c4)CC3)ncnc12 the results were rCAG binder inactive, MPTP inh 88.0, ADAM17 inh inactive, ADAM10 inh inactive, KLK7 zymogen act inactive, DSG3 Ab inh inactive and Rh123 counter 79.6.
Screening Cc1nn(Cc2noc(C(=O)NCCc3ccccn3)n2)c(C)c1Br returned rCAG binder inactive, MPTP inh inactive, ADAM17 inh inactive, ADAM10 inh inactive and KLK7 zymogen act inactive.
`CC(C)(C)c1ccc(C(=O)N2CCN(c3nc4ccccc4o3)CC2)cc1` gave rCAG binder inactive, MPTP inh 52.2, ADAM17 inh inactive, ADAM10 inh inactive, KLK7 zymogen act inactive, DSG3 Ab inh inactive and Rh123 counter 43.9.
`Cc1ccccc1S(=O)(=O)N(C)C[C@H]1OCc2cn(nn2)CCCC(=O)N([C@H](C)CO)C[C@@H]1C` gave rCAG binder inactive, MPTP inh inactive, ADAM17 inh inactive, ADAM10 inh inactive and KLK7 zymogen act inactive.
`CCOC(=O)Cc1csc(NC(=O)c2ccc(Cl)s2)n1` gave rCAG binder inactive, MPTP inh inactive, ADAM17 inh inactive, ADAM10 inh inactive, KLK7 zymogen act inactive and DSG3 Ab inh inactive.
Cc1ccc(COn2c(-c3ccc(Cl)cc3)nc3ccc([N+](=O)[O-])cc32)cc1 was read as rCAG binder inactive, MPTP inh 88, ADAM17 inh inactive, ADAM10 inh inactive, KLK7 zymogen act inactive, DSG3 Ab inh inactive and Rh123 counter 84.
`O=C1/C(=C/c2cccnc2)SC(=S)N1CC1CCCO1` (stereo not drawn) gave rCAG binder inactive, MPTP inh inactive, ADAM17 inh inactive, ADAM10 inh inactive, KLK7 zymogen act inactive and DSG3 Ab inh inactive.
For COC(=O)[C@]12CCCCC=C1N(Cc1ccc3c(c1)OCO3)C(=O)[C@H](CC(=O)NCc1ccccc1)C2 the results were rCAG binder inactive, MPTP inh inactive, ADAM17 inh inactive, ADAM10 inh inactive and KLK7 zymogen act inactive.
`Cc1nccc(-c2cccc(NC(=O)Nc3ccc(Cl)cc3)c2)n1` gave rCAG binder inactive, MPTP inh 82.7, ADAM17 inh inactive, ADAM10 inh inactive, KLK7 zymogen act inactive, DSG3 Ab inh inactive and Rh123 counter 93.2.
Screening O=C(N[C@H](C(=O)N1CCC[C@H]1C(=O)NC1CCCC1)c1ccccc1)c1ccc(Cl)c(Cl)c1 returned rCAG binder inactive, ADAM17 inh inactive, ADAM10 inh inactive and KLK7 zymogen act inactive.
Screening S=C(NNc1ccnc2cc(Cl)ccc12)Nc1ccc(Cl)cc1Cl returned rCAG binder inactive, MPTP inh 100.9, ADAM17 inh inactive, ADAM10 inh inactive, KLK7 zymogen act inactive, DSG3 Ab inh inactive and Rh123 counter 72.9.
Screening Cc1ccc(S(=O)(=O)CCOC(=O)CNC(=O)OCc2ccccc2)cc1 returned rCAG binder inactive, MPTP inh inactive, ADAM17 inh inactive, ADAM10 inh inactive, KLK7 zymogen act inactive and DSG3 Ab inh inactive.
Screening O=C(NC1CCCC1)c1sc(=S)n2c1[nH]c(=O)c1ccccc12 returned rCAG binder inactive, MPTP inh 87.4, ADAM17 inh inactive, ADAM10 inh inactive, KLK7 zymogen act inactive and Rh123 counter 97.4.
For O=C(Nc1cccc(Cl)c1)Nc1ccc2c(c1)C(=O)OC2 the results were rCAG binder inactive, MPTP inh 80, ADAM17 inh inactive, ADAM10 inh inactive, KLK7 zymogen act inactive, DSG3 Ab inh inactive and Rh123 counter 85.
Screening O=C(Nc1cccc(Cl)c1)Nc1csc([N+](=O)[O-])c1 returned rCAG binder inactive, MPTP inh 72.0, ADAM17 inh inactive, ADAM10 inh inactive, KLK7 zymogen act inactive, DSG3 Ab inh inactive and Rh123 counter 69.4.
`CCN1CCN(C(=S)Nc2ccc3nc(N4CCN(CC)CC4)cc(C)c3c2)CC1` gave rCAG binder inactive, MPTP inh inactive, ADAM17 inh inactive, ADAM10 inh inactive, KLK7 zymogen act inactive and DSG3 Ab inh inactive.
CCN(CC)CCN(C(=O)c1ccc(Br)s1)c1nc2cc3c(cc2s1)OCCO3 was read as rCAG binder inactive, MPTP inh inactive, ADAM17 inh inactive, ADAM10 inh inactive, KLK7 zymogen act inactive and DSG3 Ab inh inactive.
For CC1CCCCC1NC(=S)Nc1ccc(Cl)cc1Cl (stereo not drawn) the results were rCAG binder inactive, MPTP inh 93, ADAM17 inh inactive, ADAM10 inh inactive, KLK7 zymogen act inactive, DSG3 Ab inh inactive and Rh123 counter 87.
`NNC(=O)c1ccc(CN2C(=O)c3cccc4cccc2c34)cc1` gave rCAG binder inactive, MPTP inh inactive, ADAM17 inh inactive, ADAM10 inh inactive, KLK7 zymogen act inactive and DSG3 Ab inh inactive.
CC1=NN(c2ccc([N+](=O)[O-])cc2)C(=O)/C1=C\N(C)C was read as rCAG binder inactive, MPTP inh 99.4, ADAM17 inh inactive, ADAM10 inh inactive, KLK7 zymogen act inactive, DSG3 Ab inh inactive and Rh123 counter inactive.
For CC(=O)N(C)c1ccc(NC(=O)c2cnn(C)c2)cc1 the results were rCAG binder inactive, MPTP inh 70.2, ADAM17 inh inactive, ADAM10 inh inactive, KLK7 zymogen act inactive, DSG3 Ab inh inactive and Rh123 counter inactive.
O=C(C1COc2ccccc2O1)N1CCN(S(=O)(=O)c2ccccc2)CC1 (stereo not drawn) was read as rCAG binder inactive, MPTP inh inactive, ADAM17 inh inactive, ADAM10 inh inactive, KLK7 zymogen act inactive and DSG3 Ab inh inactive.
CCn1c(O)c(/C=C/C=C/C=Nc2ccccc2)sc1=S was read as rCAG binder inactive, MPTP inh inactive, ADAM17 inh inactive, ADAM10 inh inactive, KLK7 zymogen act inactive and DSG3 Ab inh inactive.
